Records with an inconclusive call do not appear. Activity calls are given as the source filed them. The calls were made as follows, unless noted: active = hit-call score of the fitted dose curve at least 0.9, where 1 is the maximum; inactive = score below 0.9.
How the values were obtained:
[1] = ACEA_ER_80hr: ACEA Biosciences xCELLigence Real-Time Cell Analysis on Estrogen Receptor Agonism for Proliferation (AID 2282667; active = hit-call score of the fitted dose curve at least 0.9, where 1 is the maximum); conditions: T47D proliferation, impedance (xCELLigence), 80 h
Method in brief: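 T-47D cells monitored by electrical impedance (xCELLigence) with compound present throughout; 80 h timepoint, positive-direction fitting versus DMSO. Eight-point 1:4 dilutions from 100 uM final, duplicate plates.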

[2] = ATG_CRE_CIS: Attagene CIS-FACTORIAL HepG2 Assay for human cAMP Responsive Element (CRE) binding protein 3 (AID 2282926); conditions: HepG2 CRE cis-reporter, Attagene multiplexed mRNA; actives raise or lower the signal
Method in brief: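 Induced reporter mRNA from a CRE cis element, measured in HepG2 among many multiplexed units at 24 h. Detection used RT-PCR plus capillary electrophoresis of fluorescent fragments; DMSO served as negative control.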

[3] = biological target: CCAAT/enhancer-binding protein beta (Homo sapiens) (UniProt P17676); assay: ATG_C_EBP_CIS: Attagene CIS-FACTORIAL HepG2 Assay for human CCAAT/Enhancer Binding Protein (C/EBP) beta (AID 2282927); conditions: HepG2 Attagene cis-factorial transcription factor reporter; actives raise or lower the signal
Chain of CCAAT/enhancer-binding protein beta (Homo sapiens) (P17676 whole entry, looked up): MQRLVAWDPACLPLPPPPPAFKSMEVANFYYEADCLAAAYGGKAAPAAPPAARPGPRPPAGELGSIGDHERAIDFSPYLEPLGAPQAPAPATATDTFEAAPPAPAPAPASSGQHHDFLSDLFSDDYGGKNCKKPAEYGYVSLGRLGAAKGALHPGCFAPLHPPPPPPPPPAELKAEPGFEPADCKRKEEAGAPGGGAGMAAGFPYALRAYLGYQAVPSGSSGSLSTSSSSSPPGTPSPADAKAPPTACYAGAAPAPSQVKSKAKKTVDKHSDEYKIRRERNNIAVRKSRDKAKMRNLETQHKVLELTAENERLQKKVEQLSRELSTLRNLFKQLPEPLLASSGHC
Method in brief: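 Changes in reporter mRNA, rather than exogenous chimeric receptor activity, reflect native C/EBP signalling in transfected HepG2 cells dosed for 24 h; transcripts are detected by RT-PCR and capillary electrophoresis.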

[4] = ATG_DR4_LXR_CIS: Attagene CIS-FACTORIAL HepG2 Assay for human Liver X Receptor (LXR), DR4 submotif (AID 2282929); conditions: HepG2 Attagene DR4 cis-reporter, mRNA transcription; actives raise or lower the signal
Method in brief: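 Total RNA from 24 h-treated, MRTU-transfected HepG2 cells underwent reverse transcription, PCR, fluorescent primer extension and restriction digestion before capillary electrophoresis. Both increases and decreases in reporter signal were fitted against DMSO.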

[5] = biological target: Aryl hydrocarbon receptor (Homo sapiens) (UniProt P35869); assay: ATG_Ahr_CIS: Attagene CIS-FACTORIAL HepG2 Assay for human Aryl Hydrocarbon Receptor (Ahr) (AID 2282930); conditions: HepG2 AhR cis-factorial reporter transcription; actives raise or lower the signal
Chain of Aryl hydrocarbon receptor (Homo sapiens) (P35869 whole entry, looked up): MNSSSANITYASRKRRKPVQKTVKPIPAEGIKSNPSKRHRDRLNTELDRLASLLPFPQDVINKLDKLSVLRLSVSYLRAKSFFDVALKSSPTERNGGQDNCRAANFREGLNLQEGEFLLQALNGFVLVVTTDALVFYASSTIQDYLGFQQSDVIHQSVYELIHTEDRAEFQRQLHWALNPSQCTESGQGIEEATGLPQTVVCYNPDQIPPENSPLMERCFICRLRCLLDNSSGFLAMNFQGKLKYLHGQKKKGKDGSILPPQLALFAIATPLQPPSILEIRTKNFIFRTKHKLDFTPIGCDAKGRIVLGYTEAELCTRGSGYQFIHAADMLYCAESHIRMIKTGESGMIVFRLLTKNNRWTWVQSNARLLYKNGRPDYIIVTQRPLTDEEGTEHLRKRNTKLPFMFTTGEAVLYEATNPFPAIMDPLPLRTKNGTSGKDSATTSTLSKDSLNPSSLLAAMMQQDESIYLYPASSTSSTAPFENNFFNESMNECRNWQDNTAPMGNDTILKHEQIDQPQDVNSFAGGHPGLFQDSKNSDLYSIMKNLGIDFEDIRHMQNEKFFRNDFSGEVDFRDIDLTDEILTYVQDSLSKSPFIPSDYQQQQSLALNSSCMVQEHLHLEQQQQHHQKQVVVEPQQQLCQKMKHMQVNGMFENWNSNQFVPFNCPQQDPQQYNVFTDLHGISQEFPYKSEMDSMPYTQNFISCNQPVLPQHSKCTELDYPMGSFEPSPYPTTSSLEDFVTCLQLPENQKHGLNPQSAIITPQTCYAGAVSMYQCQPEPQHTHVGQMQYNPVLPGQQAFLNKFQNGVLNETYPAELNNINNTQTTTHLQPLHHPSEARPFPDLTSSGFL
Method in brief: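 HepG2, transient MRTU (cis) transfection, 24 h exposure. RNA → cDNA → PCR → 6-FAM primer extension → HpaI 2 h 37 C → CE. Fit: bidirectional, DMSO baseline.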

[6] = ATG_AP_1_CIS: Attagene CIS-FACTORIAL HepG2 Assay for human Activator Protein 1 (AP-1) (AID 2282931); conditions: HepG2 Attagene cis-factorial AP-1 reporter mRNA; actives raise or lower the signal
Method in brief: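 HepG2, transient cis-reporter transfection; 24 h; readout RT-PCR/CE fluorescence; DMSO baseline, gain and loss fitted.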

[7] = ATG_AP_2_CIS: Attagene CIS-FACTORIAL HepG2 Assay for human Activator Protein 2 (AP-2) (AID 2282932); conditions: HepG2 AP-2 cis-reporter, Attagene transcription factor profiling; actives raise or lower the signal
Method in brief: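 Endogenous transcription factor activity is reported through transfected multiplex reporter constructs in HepG2, after 24 h of compound exposure. Transcripts were quantified by RT-PCR and capillary electrophoresis of fluorescent fragments. Bidirectional fit against DMSO.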

[8] = ATG_BRE_CIS: Attagene CIS-FACTORIAL HepG2 Assay for human Bone Morphogenetic Protein (BMP) Response Element (BRE) (AID 2282933); conditions: HepG2 BMP response element reporter, Attagene transcription factor profiling; actives raise or lower the signal
Method in brief: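 Fluorescence-labelled reporter cDNA fragments, separated by capillary electrophoresis, gave the signal for this component of a 52-readout multiplex. HepG2 cells were transfected, exposed to chemicals for 24 h, and compared with DMSO using bidirectional fitting.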

[9] = biological target: Retinoic acid receptor alpha (Homo sapiens) (UniProt P10276); assay: ATG_DR5_RAR_CIS: Attagene CIS-FACTORIAL HepG2 Assay for human Retinoic Acid Receptor Alpha (RARE), DR5 submotif (AID 2282934); conditions: HepG2 Attagene cis-factorial RARE DR5 reporter, mRNA; actives raise or lower the signal;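 as to AC50: reporter responds to endogenous RAR alpha beta and gamma in HepG2 not RARA alone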
Chain of Retinoic acid receptor alpha (Homo sapiens) (P10276 whole entry, looked up): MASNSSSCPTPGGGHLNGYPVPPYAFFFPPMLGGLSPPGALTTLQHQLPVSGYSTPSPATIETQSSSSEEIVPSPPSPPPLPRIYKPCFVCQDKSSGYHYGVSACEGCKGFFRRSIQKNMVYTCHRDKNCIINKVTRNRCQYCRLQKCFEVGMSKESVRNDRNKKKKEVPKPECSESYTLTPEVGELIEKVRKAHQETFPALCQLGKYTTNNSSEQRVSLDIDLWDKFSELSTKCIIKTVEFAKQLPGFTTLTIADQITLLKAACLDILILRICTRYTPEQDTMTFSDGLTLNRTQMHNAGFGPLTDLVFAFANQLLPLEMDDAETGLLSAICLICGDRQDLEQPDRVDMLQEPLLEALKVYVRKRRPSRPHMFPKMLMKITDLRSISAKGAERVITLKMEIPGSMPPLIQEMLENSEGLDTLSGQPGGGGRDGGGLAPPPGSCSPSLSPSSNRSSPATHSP
Method in brief: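 HepG2, transient cis-reporter transfection, 24 h exposure. mRNA readout: RT-PCR, FAM label, HpaI cut, capillary electrophoresis. DMSO baseline, gain/loss fitting.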

[10] = biological target: Transcription factor E2F1 (Homo sapiens) (UniProt Q01094); assay: ATG_E2F_CIS: Attagene CIS-FACTORIAL HepG2 Assay for human E2F Transcription Factor 1 (AID 2282935); conditions: HepG2 Attagene cis-reporter, E2F reporter RNA transcripts; actives raise or lower the signal
Chain of Transcription factor E2F1 (Homo sapiens) (Q01094 whole entry, looked up): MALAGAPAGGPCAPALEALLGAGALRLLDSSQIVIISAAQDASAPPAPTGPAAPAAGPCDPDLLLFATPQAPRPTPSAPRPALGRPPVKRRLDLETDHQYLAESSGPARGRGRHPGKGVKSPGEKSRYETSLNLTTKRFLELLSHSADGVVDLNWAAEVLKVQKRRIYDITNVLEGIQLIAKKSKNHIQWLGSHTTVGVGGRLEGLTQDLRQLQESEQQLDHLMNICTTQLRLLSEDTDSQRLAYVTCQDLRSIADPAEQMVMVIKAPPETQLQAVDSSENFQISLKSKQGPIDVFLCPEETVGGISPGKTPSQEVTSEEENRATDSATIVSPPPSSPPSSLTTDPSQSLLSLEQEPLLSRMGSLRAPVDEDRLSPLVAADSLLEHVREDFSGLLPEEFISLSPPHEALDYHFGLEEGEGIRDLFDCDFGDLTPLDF
Method in brief: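 Gain or loss of reporter transcript, fitted against DMSO, reflects E2F1-driven transcription. Transiently transfected HepG2 dosed 24 h before RNA isolation. Quantified by fluorescent RT-PCR products separated by capillary electrophoresis.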

[11] = ATG_E_Box_CIS: Attagene CIS-FACTORIAL HepG2 Assay for human Enhancer Box (E-box) (AID 2282936); conditions: HepG2 E-box cis-reporter transcription, actives raise or lower the signal
Method in brief: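 E-box-driven reporter transcripts measured in transiently transfected HepG2 after 24 h exposure: RNA reverse-transcribed, PCR-amplified, fluorescently labelled, digested and resolved by capillary electrophoresis. Gain or loss relative to DMSO.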

[12] = ATG_M_61_CIS: Attagene CIS-FACTORIAL HepG2 Assay for M61 Transcription Factor (Internal Marker) (AID 2282937); conditions: HepG2 Attagene CIS-FACTORIAL M61 internal marker reporter; actives raise or lower the signal
Method in brief: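 Transfect HepG2 with MRTUs; dose 24 h; isolate RNA; reverse-transcribe with DNase I treatment; PCR-amplify, FAM-label and cut with HpaI for 2 h at 37 C; resolve by CE. Bidirectional fitting against DMSO.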

[13] = ATG_EGR_CIS: Attagene CIS-FACTORIAL HepG2 Assay for human Early Growth Response 1 (EGR1) (AID 2282938); conditions: HepG2 Attagene CIS-FACTORIAL EGR reporter mRNA; actives raise or lower the signal
Method in brief: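 After a 24 h treatment of transiently transfected HepG2 cells, total RNA was reverse-transcribed and reporter sequences PCR-amplified, labelled and run on capillary electrophoresis. Reporters sit under cis-regulatory promoters sensing endogenous factors.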

[14] = ATG_M_19_CIS: Attagene CIS-FACTORIAL HepG2 Assay for M19 Transcription Factor (Internal Marker) (AID 2282939); conditions: HepG2 Attagene CIS-FACTORIAL M19 internal marker reporter; actives raise or lower the signal
Method in brief: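 HepG2, MRTU transient transfection, 24 h dosing. Total RNA → RT-PCR → 6-FAM primer extension → HpaI digest → CE fluorescence. Bidirectional curve fit, DMSO negative control.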

[15] = ATG_ERE_CIS: Attagene CIS-FACTORIAL HepG2 Assay for Estrogen Response Element (ERE) (AID 2282940); conditions: HepG2 ERE cis-reporter, Attagene RNA transcript; actives raise or lower the signal
Method in brief: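 After a 24 h chemical treatment, RNA from reporter-transfected HepG2 cells is reverse-transcribed, PCR-amplified and fluorescently labelled. Fragments separated by capillary electrophoresis give reporter signal; DMSO serves as negative control.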

[16] = ATG_Ets_CIS: Attagene CIS-FACTORIAL HepG2 Assay for human Erythroblast Transformation Specific (ETS) (AID 2282941); conditions: HepG2 ETS cis-reporter transcription, actives raise or lower the signal
Method in brief: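 Bidirectional fit versus DMSO of reporter mRNA signal, detected by RT-PCR and capillary electrophoresis in HepG2 cells transiently transfected with cis-element reporters and dosed 24 h.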

[17] = ATG_GATA_CIS: Attagene CIS-FACTORIAL HepG2 Assay for human GATA Binding Protein (AID 2282944); conditions: HepG2 GATA cis-element reporter, Attagene multiplex mRNA; actives raise or lower the signal
Method in brief: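 Cells: HepG2, transiently transfected with cis-regulated reporter transcription units. Exposure: 24 h. Detection: RT-PCR plus capillary electrophoresis of FAM-labeled fragments. Analysis: bidirectional, DMSO as baseline.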

[18] = ATG_CMV_CIS: Attagene CIS-FACTORIAL HepG2 Assay for human CMV (Internal Marker) (AID 2282928); conditions: HepG2 CMV promoter reporter, transcription factor profiling; actives raise or lower the signal;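 also: endpoint acts as a background internal control marker rather than a target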
Method in brief: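 Reporter transcripts from transfected HepG2 cells are isolated after 24 h of chemical dosing, reverse-transcribed and amplified. Fragments labeled with 6-FAM are cut with HpaI and quantified by capillary electrophoresis; DMSO defines baseline.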

[19] = ATG_FoxO_CIS: Attagene CIS-FACTORIAL HepG2 Assay for human Forkhead box O (FoxO) (AID 2282943); conditions: HepG2 Attagene cis-reporter, FoxO element, mRNA; actives raise or lower the signal
Method in brief: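 Human hepatoma HepG2 cells carry transiently introduced reporter transcription units controlled by cis promoter elements. Chemical treatment lasted 24 h, and mRNA signal was compared with DMSO.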

[20] = biological target: Hepatocyte nuclear factor 3-beta (Homo sapiens) (UniProt Q9Y261); assay: ATG_FoxA2_CIS: Attagene CIS-FACTORIAL HepG2 Assay for human Forkhead box A2 (FOXA2) (AID 2282942); conditions: HepG2 cis-reporter transcription factor activity, 24 h; actives raise or lower the signal
Chain of Hepatocyte nuclear factor 3-beta (Homo sapiens) (Q9Y261 whole entry, looked up): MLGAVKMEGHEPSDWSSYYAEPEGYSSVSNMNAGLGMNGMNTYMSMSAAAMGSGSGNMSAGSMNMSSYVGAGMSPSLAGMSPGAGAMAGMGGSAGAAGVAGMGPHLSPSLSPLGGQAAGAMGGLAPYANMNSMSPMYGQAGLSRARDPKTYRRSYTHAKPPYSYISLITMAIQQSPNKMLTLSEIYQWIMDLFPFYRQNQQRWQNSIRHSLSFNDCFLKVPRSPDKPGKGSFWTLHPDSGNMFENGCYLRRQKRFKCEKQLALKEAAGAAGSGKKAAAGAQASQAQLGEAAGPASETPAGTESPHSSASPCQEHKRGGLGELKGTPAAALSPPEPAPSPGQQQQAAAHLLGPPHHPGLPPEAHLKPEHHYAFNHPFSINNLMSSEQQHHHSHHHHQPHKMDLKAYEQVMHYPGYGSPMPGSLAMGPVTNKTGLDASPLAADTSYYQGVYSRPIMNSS
Method in brief: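 24 h dosing of HepG2 bearing cis-reporter constructs; mRNA readout by RT-PCR/CE fluorescence; bidirectional fit, DMSO baseline.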

Measured: AC50

Brc1ccccn1
not listed: [18] | [19] | [20]
inactive: all other assays above

CC(O)C#CC(C)O (stereo not given)
active: [3] 179 µM | [18] 176 µM | [6] 24.7 µM | [8] 182 µM | [11] 185 µM | [13] 82.9 µM | [17] 69.2 µM
not listed: [4] | [5] | [9] | [19] | [20]
inactive: all other assays above

CC1CCCCC1
not listed: [4] | [11] | [18] | [20]
inactive: all other assays above

F[Si-2](F)(F)(F)(F)F
not listed: [9] | [11] | [18]
inactive: all other assays above

Cc1ccc(S(=O)(=O)C(I)I)cc1
active: [2] 8.93 µM | [6] 51.7 µM | [7] 13.1 µM | [9] 8.88 µM | [16] 8.59 µM | [17] 8.85 µM
not listed: [5] | [11] | [18] | [19] | [20]
inactive: all other assays above

O=C(O)CCC(F)(F)C(F)(F)C(F)(F)C(F)(F)C(F)(F)C(F)(F)C(F)(F)F
active: [6] 94.3 µM
not listed: [2]
inactive: all other assays above

CC1=CC2C3C=CC(C3)C2C1C (stereo not given)
active: [3] 100 µM | [10] 29.9 µM
not listed: [2]
inactive: all other assays above

CC(=O)c1ccccc1N
not listed: [4] | [5] | [11]
inactive: all other assays above

Source: PubChem BioAssay (EPA / NIEHS)
